Laboratory results as given in PubChem BioAssay (NCI).
About 83,000 compounds went through this panel and 20% of them were active in at least one assay; those are over-represented in the sample as a whole.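 How to read the values: 0–100, growth inhibition (40 = 60% inhibited); 0, no net growth; -100 to 0, cell death (-40 = 40% of starting cells died; -100 = all dead).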 Activity calls are given as the source filed them. The calls were made as follows: active = growth percent below 10; inactive = the rest.

Columns and labels:
Assay in all cases: NCI-60 one-dose screen, 48 h (100 = growth as untreated, 0 = no growth, -100 = all killed)
Conditions in all cases: 10 µM unless noted
[1] = test system: T-47D breast
[2] = test system: BT-549 breast
[3] = test system: MDA-MB-435 melanoma
[4] = test system: SW-620 colon
[5] = test system: MCF7 breast
[6] = test system: HCT-116 colon
[7] = test system: HCC-2998 colon
[8] = test system: KM12 colon

Measured: growth

C/C(=C(/c1ccccc1)c1ccc(OCC(O)CNCCN2CCOCC2)cc1)c1ccccc1 (centres undefined)
inactive: [1] 89.3% | [2] 105% | [4] 49% | [5] 44.6% | [6] 106% | [8] 54.3%
active: [3] -63.8% | [7] -59.6%

Fc1ccc2nc3c(cc2c1)CSc1nnc(-c2ccc[nH]c2=S)n1N3
inactive: [1] 84.1% | [2] 97.7% | [3] 103% | [4] 93.5% | [5] 98.7% | [6] 92.7% | [7] 103% | [8] 106%

COc1ccc(C(=O)c2cc3c(N)c(C(=O)Nc4cccc5ccccc45)sc3nc2C)cc1
inactive: [1] 32.6% | [2] 45.1% | [4] 21.9% | [5] 19.4% | [7] 20.8% | [8] 12.3%
active: [3] -6.84% | [6] 6.55%

CCCCCCCCOc1ccc(/C=N/Nc2cc(C)nc3ccc(Cl)cc23)cc1
inactive: [1] 56% | [2] 111%
active: [3] -19.8% | [4] -70.4% | [5] -69.7% | [6] -69.9% | [7] -58.6% | [8] -72.9%

COc1ccc(NC(=O)c2sc3nc(C)c(C(=O)c4ccc(OC)cc4)cc3c2N)cc1
active: [3] -26.2%
inactive: [1] 59.6% | [2] 49.1% | [4] 34.9% | [5] 25.3% | [6] 21.8% | [7] 89.4% | [8] 46.9%

COc1cc(-c2nc3occn3c2-c2ccnc(NCCNS(=O)(=O)c3ccc(Cl)cc3)n2)ccc1F
inactive: [1] 51.6% | [2] 95.5% | [3] 62.2% | [4] 109% | [5] 65.5% | [6] 63.6% | [7] 103% | [8] 86.9%

C#CC(=O)Nc1cccc(Nc2nc3c(c(NCc4ccccc4)n2)CCCC3)c1
active: [1] -38.7% | [2] -70% | [3] -70.6% | [4] -46.7% | [5] -39.7% | [6] -78.8% | [7] -89.3% | [8] -53.4%

CC(C)[N+](C)(CCOC(COc1ccccc1)COc1ccccc1)C(C)C
inactive: [1] 85.7% | [2] 80.6% | [3] 91.9% | [4] 102% | [5] 91.4% | [6] 92.2% | [7] 96.7% | [8] 83.5%

COc1cccc(CCC(=O)c2cc3c(N)c(C(=O)Nc4ccccc4)sc3nc2C)c1
inactive: [1] 38.2% | [2] 44.8% | [4] 22.2% | [5] 10.5% | [6] 14.4% | [7] 45.1% | [8] 23%
active: [3] -44.5%

NC(=O)c1cccc(-c2ccccc2N2CCCCC2)c1
inactive: [1] 83% | [2] 101% | [3] 100% | [4] 108% | [5] 92.5% | [6] 89.4% | [7] 102% | [8] 99.1%

FC(F)(F)c1cccc(Oc2ccc(Nc3ncnc4ccc(OCCCN5CCOCC5)cc34)cc2Cl)c1
inactive: [1] 32.7% | [2] 78.9% | [3] 43.2% | [4] 31.7% | [5] 28.7% | [6] 28% | [7] 29.3% | [8] 17.1%

COc1ccc(/C(=C\c2ccccc2)C(=O)O)cc1OC
inactive: [1] 85.7% | [2] 102% | [3] 106% | [4] 97.4% | [5] 93.7% | [6] 102% | [7] 103% | [8] 103%

COc1ccc(Cn2nc(-c3cc(OC)c(OC)c(OC)c3)c3c2CCc2cnoc2-3)cc1OC
active: [3] -7.19%
inactive: [1] 65.8% | [2] 61.1% | [4] 48% | [5] 29.8% | [6] 46.6% | [7] 70.5% | [8] 54%

CCCCCCCCCCCC(=O)C(CCCCCCCCCC)C(=O)Nc1ccccc1 (centres undefined)
inactive: [1] 92.1% | [2] 114% | [3] 110% | [4] 107% | [5] 108% | [6] 93.8% | [7] 101% | [8] 106%

CN(C)CCCn1c2c(c3ccc(-c4ccn[nH]4)cc3c1=O)C(=O)c1ccccc1-2
active: [5] 9.49%
inactive: [1] 43.2% | [2] 56.1% | [3] 78.4% | [4] 37.1% | [6] 28.9% | [7] 53.8% | [8] 18.1%

Nc1c(C(=O)Nc2ccc(Cl)cc2)cc(-c2nc3ccccc3s2)c(=O)n1NS(=O)(=O)c1ccc(Cl)cc1
inactive: [1] 92.9% | [2] 122% | [3] 99.8% | [4] 96.9% | [5] 84.2% | [6] 98.6% | [7] 107% | [8] 99%

COc1ccc(C(O)c2cc3c(N)c(C(=O)Nc4cccc(Br)c4C)sc3nc2C)cc1 (centres undefined)
active: [3] 8.91%
inactive: [1] 51.8% | [2] 42.3% | [4] 25.9% | [5] 22.1% | [6] 13.2% | [7] 16.2% | [8] 11.1%

COc1c(Cl)cc(Cl)c2ccc(C=C3C(=O)NC(=S)NC3=O)nc12
inactive: [1] 101% | [2] 90.2% | [3] 106% | [4] 104% | [5] 90.7% | [7] 99.2% | [8] 112%
active: [6] -76.2%

CC(C)Cc1ccc(C(C)C(=O)NCc2ccc(Cn3c(=O)sn(-c4ccc(Cl)cc4)c3=O)cc2)cc1 (centres undefined)
inactive: [1] 54.9% | [2] 95.1% | [3] 84.8% | [4] 59.8% | [5] 66.9% | [6] 75.6% | [7] 96.2% | [8] 69.8%

Cc1ccccc1-c1cc(Cc2ccc(F)cc2)c(=O)[nH]n1
inactive: [1] 99% | [2] 106% | [3] 119% | [4] 102% | [5] 97.9% | [6] 78.4% | [7] 119% | [8] 123%

COC(=O)CCCCCCCCC1(C)C=CC(C(C)O)=CC1 (centres undefined)
inactive: [1] 99.9% | [2] 108% | [3] 112% | [4] 91.2% | [5] 101% | [6] 99.7% | [7] 98.7% | [8] 99.8%

COc1ccc(/C(C)=N/NC(=O)CSc2nc3ccccc3c(=O)n2Cc2ccc(S(N)(=O)=O)cc2)c(OC)c1
inactive: [1] 95.6% | [2] 104% | [3] 102% | [4] 102% | [5] 90.7% | [6] 102% | [7] 115% | [8] 102%

O=C(N/N=C/c1cccnc1)c1ccccc1Nc1cccc(C(F)(F)F)c1
inactive: [1] 61.9% | [2] 80.7% | [3] 26.2% | [4] 84.1% | [5] 91.8% | [6] 85.9% | [7] 101% | [8] 88.2%

O=C1c2ccccc2-c2c1c1c(NCCCO)nc3ccccc3c1n2Cc1ccccc1
active: [2] -37.7% | [5] -23.2% | [6] -57.3%
inactive: [1] 78.2% | [3] 18.2% | [4] 25.2% | [7] 26.1% | [8] 38.3%

COc1ccc(C(O)c2cc3c(N)c(C(=O)Nc4ccc(Br)cc4)sc3nc2C)cc1 (centres undefined)
active: [3] -39.8% | [8] 4.23%
inactive: [1] 18.8% | [2] 50.8% | [4] 23.7% | [5] 18.6% | [6] 21% | [7] 46.7%

O=C(CSc1nc2sc3c(c2c(=O)n1Cc1ccccc1)CCCC3)N1CCN(c2ccccc2)CC1
inactive: [1] 80.9% | [2] 90.1% | [3] 101% | [4] 102% | [5] 95.5% | [6] 85.4% | [7] 103% | [8] 101%

CC(C)C1C2=C(NCCN1C(=O)Cc1ccccc1)C(C)(C)N(Cc1ccccc1)C2=O (centres undefined)
inactive: [1] 91.8% | [2] 99.7% | [3] 99.2% | [4] 92.5% | [5] 95.3% | [6] 91.7% | [7] 101% | [8] 107%

COc1ccc(-c2nc(N=Nc3c(O)[nH]c4ccccc34)nc(N3CCOCC3)c2C#N)cc1
inactive: [1] 65.4% | [2] 62.8% | [3] 79.1% | [4] 66.8% | [5] 60.6% | [6] 29.7% | [7] 95% | [8] 73.4%
